This is part of a sample that, as a whole, favours compounds with a hit. Of some 83,000 tested, about 20% had one in any assay.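 Plates (96-well) were seeded with cells, treated with compound at one concentration, and incubated for 48 hours before percent growth was determined.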 The source made the active and inactive calls. How the source made its calls: active means growth percent below 10; inactive means the rest.
Assays:
Assay in all cases: NCI-60 one-dose screen, 48 h (100 = growth as untreated, 0 = no growth, -100 = all killed)
Details in all cases: 10 µM unless noted
SR leukemia = test system: SR leukemia
RPMI-8226 leukemia = test system: RPMI-8226 leukemia
OVCAR-8 ovarian = test system: OVCAR-8 ovarian
OVCAR-5 ovarian = test system: OVCAR-5 ovarian
OVCAR-4 ovarian = test system: OVCAR-4 ovarian
SK-OV-3 ovarian = test system: SK-OV-3 ovarian
OVCAR-3 ovarian = test system: OVCAR-3 ovarian
HS 578T breast = test system: HS 578T breast
NCI/ADR-RES ovarian = test system: NCI/ADR-RES ovarian
IGROV1 ovarian = test system: IGROV1 ovarian

Measured: growth

Nc1nc(NC2CC2)c2ncn(C3C=CC(CO)C3)c2n1 (stereo not given)
inactive: SR leukemia 80.8% | RPMI-8226 leukemia 111% | OVCAR-8 ovarian 93.9% | OVCAR-5 ovarian 103% | OVCAR-4 ovarian 106% | SK-OV-3 ovarian 117% | OVCAR-3 ovarian 110% | HS 578T breast 104% | NCI/ADR-RES ovarian 104%

CCC(C)C1NC(=O)C(CCNCS(=O)(=O)O)NC(=O)C(NC(=O)C(CCNCS(=O)(=O)O)NC(=O)C(NC(=O)C(CCNCS(=O)(=O)O)NC(=O)CCCCC(C)C)C(C)O)CCNC(=O)C(C(C)O)NC(=O)C(CCNCS(=O)(=O)O)NC(=O)C(CCNCS(=O)(=O)O)NC(=O)C(C(C)CC)NC1=O (stereo not given)
inactive: SR leukemia 16.4% | RPMI-8226 leukemia 22.6% | OVCAR-8 ovarian 78.7% | OVCAR-5 ovarian 73.1% | OVCAR-4 ovarian 58.1% | SK-OV-3 ovarian 40.3% | IGROV1 ovarian 56.8% | NCI/ADR-RES ovarian 107%

COc1ccc(Oc2ccccc2NC(=O)CNC(=O)c2cccc3ccccc23)cc1
active: OVCAR-3 ovarian -16.6% [5 µM]
inactive: SR leukemia 23.7% [5 µM] | RPMI-8226 leukemia 27.4% [5 µM] | OVCAR-8 ovarian 17% [5 µM] | OVCAR-5 ovarian 40.9% [5 µM] | OVCAR-4 ovarian 67.2% [5 µM] | SK-OV-3 ovarian 20.4% [5 µM] | IGROV1 ovarian 33% [5 µM] | NCI/ADR-RES ovarian 15.3% [5 µM]

COc1ccccc1-n1c(-c2ccc(O)cc2C)cn2c3c(=O)[nH]c(=O)n(C)c3nc12
inactive: SR leukemia 90.8% | RPMI-8226 leukemia 93% | OVCAR-8 ovarian 86.3% | OVCAR-5 ovarian 86.9% | OVCAR-4 ovarian 84.4% | SK-OV-3 ovarian 65.8% | IGROV1 ovarian 21.9% | HS 578T breast 50.2% | NCI/ADR-RES ovarian 108%

COc1ccc([N+](=O)[O-])c(S(=O)(=O)c2ccc(Cl)cc2)n1
active: SR leukemia -16%
inactive: RPMI-8226 leukemia 34.9% | OVCAR-8 ovarian 71.7% | OVCAR-5 ovarian 77.1% | OVCAR-4 ovarian 68.7% | SK-OV-3 ovarian 97.2% | OVCAR-3 ovarian 36.6% | HS 578T breast 97.9% | NCI/ADR-RES ovarian 81.3%

N#Cc1c(-c2ccccc2)cc(-c2ccccc2)n(CC(=O)O)c1=O
inactive: SR leukemia 25% | RPMI-8226 leukemia 50.4% | OVCAR-8 ovarian 57.1% | OVCAR-5 ovarian 94.4% | OVCAR-4 ovarian 93% | SK-OV-3 ovarian 99.9% | OVCAR-3 ovarian 17.7% | HS 578T breast 51.6% | NCI/ADR-RES ovarian 26.2%

Nc1ccc(Oc2c(F)c(F)c(Oc3ccc(N)cc3)c(F)c2F)cc1
inactive: SR leukemia 96.3% | RPMI-8226 leukemia 82.9% | OVCAR-8 ovarian 101% | OVCAR-5 ovarian 83.4% | OVCAR-4 ovarian 83.8% | SK-OV-3 ovarian 105% | OVCAR-3 ovarian 101% | HS 578T breast 95.4% | NCI/ADR-RES ovarian 94%

COc1ccc(CNC(=O)c2c(C)n([O-])c3ccc(OC)cc3[n+]2=O)cc1
inactive: SR leukemia 90.4% | RPMI-8226 leukemia 94% | OVCAR-8 ovarian 87% | OVCAR-5 ovarian 103% | OVCAR-4 ovarian 105% | SK-OV-3 ovarian 126% | OVCAR-3 ovarian 187% | HS 578T breast 108% | NCI/ADR-RES ovarian 21.3%

O=C(NN1C(=O)c2cc(C(=O)O)c(C(=O)O)cc2C1=O)c1ccncc1
inactive: SR leukemia 119% | RPMI-8226 leukemia 103% | OVCAR-8 ovarian 112% | OVCAR-5 ovarian 107% | OVCAR-4 ovarian 116% | SK-OV-3 ovarian 110% | OVCAR-3 ovarian 131% | HS 578T breast 104% | NCI/ADR-RES ovarian 116%

Cc1ccc(C2=Nc3c(ccc4c(C)c(C)c(=O)oc34)OC2)cc1
inactive: SR leukemia 103% | RPMI-8226 leukemia 94.4% | OVCAR-8 ovarian 98.6% | OVCAR-5 ovarian 103% | OVCAR-4 ovarian 116% | SK-OV-3 ovarian 106% | OVCAR-3 ovarian 107% | HS 578T breast 110% | NCI/ADR-RES ovarian 97.3%

CC(=O)OC1Oc2cc(C)c(C)cc2-c2oc(=O)c(-c3ccccc3)cc21 (stereo not given)
inactive: OVCAR-8 ovarian 24.4% | OVCAR-5 ovarian 67.9% | OVCAR-4 ovarian 42% | SK-OV-3 ovarian 11.6% | NCI/ADR-RES ovarian 25.3%
active: SR leukemia -42.2% | RPMI-8226 leukemia -18.1% | OVCAR-3 ovarian -39.9%

COc1ccc(-c2cnc(SCC(=O)Nc3ccc(-c4nc5ccccc5s4)cc3)n2-c2ccc(OC)cc2)cc1
inactive: SR leukemia 99.5% | RPMI-8226 leukemia 113% | OVCAR-8 ovarian 105% | OVCAR-5 ovarian 99% | OVCAR-4 ovarian 111% | SK-OV-3 ovarian 111% | OVCAR-3 ovarian 109% | HS 578T breast 105% | NCI/ADR-RES ovarian 107%

COC(=O)c1cc2oc(/C=N\NC(=O)c3cc4oc(C)c(C)c4[nH]3)cc2[nH]1
inactive: SR leukemia 51.4% | RPMI-8226 leukemia 35.1% | OVCAR-8 ovarian 108% | OVCAR-5 ovarian 111% | OVCAR-4 ovarian 118% | SK-OV-3 ovarian 100% | OVCAR-3 ovarian 128% | HS 578T breast 108% | NCI/ADR-RES ovarian 102%

Source: PubChem BioAssay (NCI)
